PubChem BioAssay (NCI)
Compounds without any hit were thinned out: in the full panel of roughly 83,000, 20% have a hit.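 The endpoint reported here, percent growth, reads 100 for growth as untreated, 0 for no net growth and -100 for all cells dead.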 Active and inactive are the calls of the source. The calls were made as follows: active = growth percent below 10; inactive = the rest.

system: MDA-MB-468 breast; test: NCI-60 one-dose screen, 48 h (100 = growth as untreated, 0 = no growth, -100 = all killed); conditions: 10 µM unless noted

Structure (SMILES)	growth
Oc1ccc(-c2nnc(SCc3ccc(O)c4ncccc34)o2)cc1	10.8% (inactive)
O=C(Nc1nc(Cl)nc(Nc2ccc(N3CCOCC3=O)cc2)n1)c1ccc(Cl)s1	68.1% (inactive)
NC1CCC(Nc2nc(NCc3cc(Cl)ccc3O)c3ncn(C4CCCC4)c3n2)CC1 (stereo not given)	-51% (active)
COc1ccc(C(=O)c2ccc(C)cc2)c(OC)c1OC	20.5% (inactive)
O=C(c1ccccc1)C(O)C(Br)(CBr)c1ccccc1 (stereo not given)	50.7% (inactive)
N=c1n(Cc2ccccc2)c(N)cc(=O)n1Cc1ccccc1	83.3% (inactive)
N#Cc1c2c(nc3n[nH]c(N)c13)CCCC2	93.6% (inactive)
CCCCCCCCN(CCCCCCCC)CC(O)c1cc(-c2ccccc2)nc2ccc(OC)cc12 (stereo not given)	104% (inactive)
O=C(CN1CCN(c2cc3c(cc2F)c(=O)c(C(=O)O)cn3C2CC2)CC1)Nc1nc(-c2ccc(Cl)cc2)cs1	21.7% (inactive)
CCOC(=O)Nc1ccc2c(ccn2C(=O)c2cccc(F)c2)c1	34.5% (inactive)
CCCC1(c2ccccc2)NC(=O)NC1=O (stereo not given)	104% (inactive)
CC(C)(C)N1CC(OC(N)=O)C1	84.9% (inactive)
CN(C)Cc1cccs1	87.2% (inactive)
CCCCCCNC(=O)Oc1ccc(/C(=C(/C)c2ccc(OC)cc2)c2ccc(OCCN3CCCCCC3)cc2)cc1	1.03% (active)
Cc1ccc(Cn2c(O)c(N=NC(=O)c3ccc(S(N)(=O)=O)cc3)c3ccccc32)cc1	100% (inactive)
Cc1ccc(OCCOCCOCCOCCOc2ccc(C)n(O)c2=S)c(=S)n1O	-13.8% (active)
C=C1C(=O)O[C@H]2[C@H]1CC/C(COC(=O)NCc1c[nH]c3ccc(Br)cc13)=C\CC[C@@]1(C)O[C@@H]21	-58% (active)
CCc1ccccc1-n1c(N)c(C#N)c(-c2ccc(Cl)cc2)c(C#N)c1=O	98.8% (inactive)
Cc1cc(C)c(NC(=O)c2sc3nc4c(cc3c2N)CN(Cc2ccccc2)CC4)c(C)c1	14% (inactive)
COc1ccc(C(=O)/C=C/c2cc(-c3ccc4c(c3)OCO4)n[nH]2)cc1OC	28.2% (inactive)

Structure (SMILES)	growth
N=C(N)c1ccc(-c2ccc(-c3ccco3)o2)cc1F	-57.4% (active)
C=C(C)[C@@H]1CC[C@]2(COCCCNCCCN)CC[C@]3(C)[C@H](CC[C@@H]4[C@@]5(C)CC[C@H](OCCCN)C(C)(C)[C@@H]5CC[C@]43C)[C@@H]12	-67.8% (active)
CCN1CCN(Cc2ccc(NC(=O)Nc3ccc(-n4ccc5c(NC(=O)c6ccccc6)nccc54)cc3)cc2C(F)(F)F)CC1	60.1% (inactive)
c1ccc2[nH]c(-c3ccc(Nc4nc(N5CCCC5)nc5[nH]ncc45)cc3)nc2c1	-38.5% (active)
O=S(=O)(O)c1cccc(Nc2ccc3ccccc3c2)c1	105% (inactive)
O=C(CSc1ncccc1C(=O)O)Nc1ccc(Oc2ccccc2)cc1	101% (inactive)
CCCCOc1ncnc2nc[nH]c12	98.5% (inactive)
Nc1[nH]nc(Nc2ccccc2)c1-c1nc2ccccc2s1	17.5% (inactive)
FC(F)(F)c1cccc(Nc2nc3ccccc3nc2Nc2cccc(C(F)(F)F)c2)c1	-12.9% (active)
CC(CCCC(=O)O)c1ccoc1 (stereo not given)	119% (inactive)
O=C(c1c(F)ccc(NS(=O)(=O)N2CC[C@@H](F)C2)c1F)c1c[nH]c2ncc(-c3cnc(C4CC4)nc3)cc12	54.7% (inactive)
NC1(C(=O)N[C@@H](CCO)c2ccc(Cl)cc2)CCN(c2ncnc3[nH]ccc23)CC1	4.8% (active)
COc1cc(Nc2c3ccc(Cl)cc3nc3ccc(OC)cc23)c2ncccc2c1	36.3% (inactive)
Oc1ccccc1N=Cc1ccccc1	91% (inactive)
CCC(C)NC(=O)c1ccccc1C (stereo not given)	86.7% (inactive)
COc1ccc(/C=N\NC(=O)c2cc(-c3ccc(Br)cc3)n(-c3ccc(S(N)(=O)=O)cc3)n2)cc1	-1.98% (active)
COc1ccc(C(=O)N2c3ccccc3Sc3ccccc32)c(OC)c1	0.159% (active)
CSc1nc(N)c(CNC(C)c2ccccc2)c(=O)n1C (stereo not given)	97.4% (inactive)
COc1cc2c(cc1OC)C1(C)N(CC2)C(=O)OC1(C)C (stereo not given)	93.1% (inactive)
O=S(=O)(O)CCI	91.8% (inactive)
